Experimental data as given in PubChem BioAssay AID1345085 (National Center for Advancing Translational Sciences (NCATS), 2018).
Results filed as inconclusive are left out. The source made the active and inactive calls. Calls come from the whole dose curve; as a rule, active = well fitted cell-killing curve with a large enough effect; inconclusive = small, poorly fitted or top-dose-only effect, or effect the other way; inactive = no such curve, though single readings can be large or run the other way.

tested on: PA-1; test: Confirmatory qHTS for gynecologic anti-cancer compounds from libraries of approved drugs and bioactive compounds; conditions: gynecologic cancer cell panel viability, ATPlite luminescence, 48 h; series mostly up to 57.6 µM; note: nearly all actives have a fitted effect of over 55% in size
Method in brief: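 1,000 cells/well; 16 h pre-incubation 37 C, 5% CO2; pin-transferred cpd in DMSO, 11 conc (1:3), 57.5 uM–0.977 nM; 48 h; ATPlite, 15 min RT; luminescence → IC50.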
Potency is the fitted concentration of half-maximal effect.

SMILES | Potency
O=C1c2c(O)ccc(O)c2C(=O)c2c(NCCNCCO)ccc(NCCNCCO)c21 | 0.432 µM (active)
CC(C)Oc1ccc2c(=O)c(-c3ccccc3)coc2c1 | 17.2 µM (active)
Cc1cc(SCc2sc(-c3ccc(C(F)(F)F)cc3)nc2C)ccc1OCC(=O)O | inactive
O=C(NOCC1CC1)c1ccc(F)c(F)c1Nc1ccc(I)cc1Cl | 8.63 µM (active)
Nc1nc(Cl)nc2c1ncn2C1OC(CO)C(O)C1F (stereo unspecified) | 0.685 µM (active)
COc1cccc2cc(-c3nc(C4CCC(C(=O)O)CC4)n4ncnc(N)c34)[nH]c12 (stereo unspecified) | 9.68 µM (active)
